From PubChem BioAssay (NCATS)
Inconclusive results are not listed. Where a call stands in place of a potency, no number is given. A number with no mark means an inactive call. Calls of active or inactive are those of the source. Calls follow the shape of the dose curve; as a rule, active = well fitted curve in the direction sought with a large enough effect; inconclusive = small, poorly fitted or top-dose-only effect, or another doubt; inactive = no such curve, though single readings can be large; an effect the other way counts as inactive or inconclusive.

Experiments:
[1] = Quantitative High-Throughput drug screen in 47 multiple myeloma cell lines against the NCATS MIPE library collection: KMS20_JCRB cell viability assay (AID 1918973); also: nearly all actives have a fitted effect of over 45% in size; also: potency is read from the fitted curve at half-maximal effect
Method in brief: (§1)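 Approved and investigational drugs from MIPE 4.0 were added by pin tool to 500 cells per well. After 48 hours at 37C, ATP-based CellTiter-Glo luminescence indicated remaining viability.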

[2] = Quantitative High-Throughput drug screen in 47 multiple myeloma cell lines against the NCATS MIPE library collection: KMS26_JCRB cell viability assay (AID 1918975); also: nearly all actives have a fitted effect of over 45% in size; also: potency is read from the fitted curve at half-maximal effect
Method in brief: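 Relative luminescence from CellTiter-Glo served as the viability signal, referenced to DMSO-treated (100%) and cell-free medium (0%) controls. Treatment lasted 48 hours at 37C with 500 cells per well.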

[3] = Quantitative High-Throughput drug screen in 47 multiple myeloma cell lines against the NCATS MIPE library collection: MMM1_PLB cell viability assay (AID 1918976); also: potency is read from the fitted curve at half-maximal effect; nearly all actives have a fitted effect of over 35% in size
Method in brief: (§2)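 MIPE 4.0 approved/investigational drugs; 500 cells/well; 48 h 37 °C humidified 5% CO2; CTG luminescence readout; DMSO = 100%, media = 0% viability.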

[4] = Quantitative High-Throughput drug screen in 47 multiple myeloma cell lines against the NCATS MIPE library collection: MOLP8_DSMZ cell viability assay (AID 1918977); also: nearly all actives have a fitted effect of over 45% in size
Method in brief: as §2

[5] = Quantitative High-Throughput drug screen in 47 multiple myeloma cell lines against the NCATS MIPE library collection: OCIMY1_PLB cell viability assay (AID 1918979); also: nearly all actives have a fitted effect of over 35% in size
Method in brief: as §2

[6] = Quantitative High-Throughput drug screen in 47 multiple myeloma cell lines against the NCATS MIPE library collection: MM1S_ATCC cell viability assay (AID 1918980); also: nearly all actives have a fitted effect of over 45% in size; also: potency is read from the fitted curve at half-maximal effect
Method in brief: as §2

[7] = Quantitative High-Throughput drug screen in 47 multiple myeloma cell lines against the NCATS MIPE library collection: MM1R_ATCC cell viability assay (AID 1918981); also: nearly all actives have a fitted effect of over 35% in size; also: potency is read from the fitted curve at half-maximal effect
Method in brief: as §2

[8] = Quantitative High-Throughput drug screen in 47 multiple myeloma cell lines against the NCATS MIPE library collection: LP1_DSMZ cell viability assay (AID 1918982); also: nearly all actives have a fitted effect of over 35% in size; also: potency is read from the fitted curve at half-maximal effect
Method in brief: as §2

[9] = Quantitative High-Throughput drug screen in 47 multiple myeloma cell lines against the NCATS MIPE library collection: KMS28PE_JCRB cell viability assay (AID 1918983); also: nearly all actives have a fitted effect of over 35% in size; also: potency is read from the fitted curve at half-maximal effect
Method in brief: as §2

[10] = Quantitative High-Throughput drug screen in 47 multiple myeloma cell lines against the NCATS MIPE library collection: L363_DSMZ cell viability assay (AID 1918984); conditions: L363 myeloma viability, CellTiter-Glo ATP luminescence, 48 h; viability (% of control): at 45.8 µM (top of the series); also: nearly all actives have a fitted effect of over 40% in size; also: potency is read from the fitted curve at half-maximal effect
Method in brief: as §2

[11] = Quantitative High-Throughput drug screen in 47 multiple myeloma cell lines against the NCATS MIPE library collection: KMS34_JCRB cell viability assay (AID 1918985); also: nearly all actives have a fitted effect of over 40% in size; also: potency is read from the fitted curve at half-maximal effect
Method in brief: as §2

[12] = Quantitative High-Throughput drug screen in 47 multiple myeloma cell lines against the NCATS MIPE library collection: OPM1_PLB cell viability assay (AID 1918989); also: nearly all actives have a fitted effect of over 40% in size; also: potency is read from the fitted curve at half-maximal effect
Method in brief: as §2

[13] = Quantitative High-Throughput drug screen in 47 multiple myeloma cell lines against the NCATS MIPE library collection: SKMM1_PLB cell viability assay (AID 1919863); conditions: SKMM1 myeloma viability, CellTiter-Glo ATP, 48 h; viability: active compounds read low; also: nearly all actives have a fitted effect of over 35% in size; also: potency is read from the fitted curve at half-maximal effect
Method in brief: as §2

[14] = Quantitative High-Throughput drug screen in 47 multiple myeloma cell lines against the NCATS MIPE library collection: U266_ATCC cell viability assay (AID 1919864); also: nearly all actives have a fitted effect of over 35% in size; also: potency is read from the fitted curve at half-maximal effect
Method in brief: as §2

[15] = Quantitative High-Throughput drug screen in 47 multiple myeloma cell lines against the NCATS MIPE library collection: XG6_PLB cell viability assay (AID 1919865); also: nearly all actives have a fitted effect of over 40% in size; also: potency is read from the fitted curve at half-maximal effect
Method in brief: as §2

[16] = Quantitative High-Throughput drug screen in 47 multiple myeloma cell lines against the NCATS MIPE library collection: KMS12PE_JCRB cell viability assay (AID 1918972); also: nearly all actives have a fitted effect of over 30% in size
Method in brief: as §1

[17] = Quantitative High-Throughput drug screen in 47 multiple myeloma cell lines against the NCATS MIPE library collection: NCIH929_DSMZ cell viability assay (AID 1918978); also: nearly all actives have a fitted effect of over 35% in size; also: potency is read from the fitted curve at half-maximal effect
Method in brief: as §2

[18] = Quantitative High-Throughput drug screen in 47 multiple myeloma cell lines against the NCATS MIPE library collection: OCIMY7_PLB cell viability assay (AID 1918987); conditions: OCI-MY7 myeloma viability, CellTiter-Glo ATP, 48 h; viability (% of DMSO): at 45.8 µM (top of the series); also: potency is read from the fitted curve at half-maximal effect; nearly all actives have a fitted effect of over 65% in size
Method in brief: as §2

[19] = Quantitative High-Throughput drug screen in 47 multiple myeloma cell lines against the NCATS MIPE library collection: OCIMY5_PLB cell viability assay (AID 1918988); also: potency is read from the fitted curve at half-maximal effect; nearly all actives have a fitted effect of over 65% in size
Method in brief: as §2

Structure (SMILES): CN1C(=O)C(Cc2c[nH]c3ccccc23)NC1=S (stereo not given)
- Potency [1]: inactive
- Potency [2]: inactive
- Potency [3]: 11800 nM (active)
- Potency [4]: inactive
- Potency [5]: inactive
- Potency [6]: inactive
- Potency [7]: inactive
- Potency [8]: inactive
- Potency [9]: inactive
- Potency [10]: inactive
- Potency [11]: inactive
- Potency [12]: inactive
- Potency [13]: 418 nM (active)
- Potency [14]: 5900 nM (active)
- Potency [15]: inactive

Structure (SMILES): COC(=O)N1CCN(Cc2cccc(NC(=O)Nc3ccc(C)nc3)c2F)CC1
- Potency [16]: inactive
- Potency [17]: inactive
- Potency [5]: inactive
- Potency [8]: 16600 nM (active)
- Potency [11]: inactive
- Potency [12]: inactive
- Potency [14]: inactive
- Potency [15]: inactive

Structure (SMILES): O=C(NCCCCN1CCOCC1)c1cc2ccccc2o1
- Potency [16]: inactive
- Potency [5]: inactive
- Potency [7]: inactive
- Potency [8]: inactive
- Potency [9]: inactive
- Potency [11]: inactive
- Potency [12]: inactive
- viability [13]: 115%
- Potency [15]: inactive

Structure (SMILES): C[C@H]1[C@H](O)O[C@@H]2O[C@@]3(C)CC[C@@H]4[C@H](C)CC[C@@H]1[C@@]24OO3
- Potency [1]: 14800 nM (active)
- Potency [2]: 10500 nM (active)
- Potency [6]: 11800 nM (active)
- Potency [10]: 2350 nM (active)
- Potency [18]: 1180 nM (active)
- Potency [19]: 5260 nM (active)
- Potency [12]: 11800 nM (active)
- Potency [15]: 3720 nM (active)

Structure (SMILES): CN1N=C(N)c2cn([C@@H]3O[C@H](COP(=O)(O)O)[C@@H](O)[C@@H]3O)c3ncnc1c23
- Potency [1]: 1320 nM (active)
- Potency [2]: 13.2 nM (active)
- Potency [3]: 469 nM (active)
- Potency [17]: 46.9 nM (active)
- Potency [6]: 1180 nM (active)
- Potency [7]: 5900 nM (active)
- Potency [9]: 833 nM (active)
- Potency [11]: 833 nM (active)
- Potency [18]: 2090 nM (active)
- Potency [19]: 296 nM (active)
- Potency [12]: 469 nM (active)
- Potency [13]: 1320 nM (active)
- Potency [14]: 5260 nM (active)

Structure (SMILES): OC[C@H]1O[C@@H](Oc2ccc(O)cc2)[C@H](O)[C@@H](O)[C@H]1O
- Potency [1]: inactive
- Potency [2]: inactive
- Potency [4]: inactive
- Potency [7]: inactive
- Potency [8]: inactive
- Potency [9]: inactive
- Potency [10]: inactive
- Potency [11]: inactive
- Potency [12]: inactive

Structure (SMILES): CS(=O)(=O)c1ccc(C2=C(c3ccccc3)C(=O)OC2)cc1
- Potency [1]: inactive
- Potency [2]: inactive
- Potency [4]: inactive
- Potency [17]: inactive
- Potency [5]: inactive
- Potency [7]: inactive
- Potency [8]: inactive
- Potency [9]: inactive
- Potency [10]: inactive
- Potency [11]: inactive
- Potency [12]: inactive
- viability [13]: 152%
- Potency [15]: inactive
